Each structure is given as a SMILES string.

The target of assay [1] is Sphingosine kinase 1 (Homo sapiens) (UniProt Q9NYA1). The settings on record: at 1 µM.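 Note: mean SPHK1 inhibition value reported from the GSK PKIS kinase panel screen.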
The target in assay [2] is T1, Sphingosine kinase 2 (Homo sapiens) (UniProt Q9NRA0).
T1 sequence (whole entry): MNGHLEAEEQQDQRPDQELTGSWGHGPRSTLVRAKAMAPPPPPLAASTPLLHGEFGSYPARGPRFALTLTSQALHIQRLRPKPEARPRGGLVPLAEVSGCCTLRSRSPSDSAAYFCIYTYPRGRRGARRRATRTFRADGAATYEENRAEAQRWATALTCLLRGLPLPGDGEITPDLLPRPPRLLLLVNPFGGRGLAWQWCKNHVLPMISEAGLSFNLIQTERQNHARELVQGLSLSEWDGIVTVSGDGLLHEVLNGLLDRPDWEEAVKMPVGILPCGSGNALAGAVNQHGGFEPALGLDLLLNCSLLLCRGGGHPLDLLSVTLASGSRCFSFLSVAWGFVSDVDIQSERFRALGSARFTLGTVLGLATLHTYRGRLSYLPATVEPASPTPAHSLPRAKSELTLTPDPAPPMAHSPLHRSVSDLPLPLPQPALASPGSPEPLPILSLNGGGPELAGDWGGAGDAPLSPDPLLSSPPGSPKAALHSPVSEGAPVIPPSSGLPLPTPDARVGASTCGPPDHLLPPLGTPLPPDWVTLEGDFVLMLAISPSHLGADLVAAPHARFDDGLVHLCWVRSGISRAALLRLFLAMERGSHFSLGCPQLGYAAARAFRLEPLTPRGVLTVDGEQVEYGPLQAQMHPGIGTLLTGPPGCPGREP
The note with it: at 0.1 µM.

The target in assay [3] is T1, Sphingosine kinase 2 (Homo sapiens). The settings on record: at 1 µM.
The target of assay [4] is Casein kinase II subunit alpha (Homo sapiens) (UniProt P68400). The note with it: at 0.1 µM.
Sequence of Casein kinase II subunit alpha (Homo sapiens) (P68400 whole entry, looked up): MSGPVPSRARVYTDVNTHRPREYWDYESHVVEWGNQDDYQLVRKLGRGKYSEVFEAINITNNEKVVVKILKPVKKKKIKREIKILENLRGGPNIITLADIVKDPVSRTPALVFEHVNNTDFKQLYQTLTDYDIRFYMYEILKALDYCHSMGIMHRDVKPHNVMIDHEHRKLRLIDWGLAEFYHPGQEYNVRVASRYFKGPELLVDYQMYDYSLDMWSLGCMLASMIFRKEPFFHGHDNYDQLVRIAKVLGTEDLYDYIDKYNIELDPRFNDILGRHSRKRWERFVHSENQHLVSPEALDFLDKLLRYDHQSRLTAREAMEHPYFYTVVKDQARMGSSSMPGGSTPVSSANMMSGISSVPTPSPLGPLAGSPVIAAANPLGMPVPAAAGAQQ
Assay [5] shares this target. The note with it: at 1 µM.
Assay [6] has as its target T2, Inhibitor of nuclear factor kappa-B kinase subunit alpha (Homo sapiens) (UniProt O15111).
T2 sequence (whole entry): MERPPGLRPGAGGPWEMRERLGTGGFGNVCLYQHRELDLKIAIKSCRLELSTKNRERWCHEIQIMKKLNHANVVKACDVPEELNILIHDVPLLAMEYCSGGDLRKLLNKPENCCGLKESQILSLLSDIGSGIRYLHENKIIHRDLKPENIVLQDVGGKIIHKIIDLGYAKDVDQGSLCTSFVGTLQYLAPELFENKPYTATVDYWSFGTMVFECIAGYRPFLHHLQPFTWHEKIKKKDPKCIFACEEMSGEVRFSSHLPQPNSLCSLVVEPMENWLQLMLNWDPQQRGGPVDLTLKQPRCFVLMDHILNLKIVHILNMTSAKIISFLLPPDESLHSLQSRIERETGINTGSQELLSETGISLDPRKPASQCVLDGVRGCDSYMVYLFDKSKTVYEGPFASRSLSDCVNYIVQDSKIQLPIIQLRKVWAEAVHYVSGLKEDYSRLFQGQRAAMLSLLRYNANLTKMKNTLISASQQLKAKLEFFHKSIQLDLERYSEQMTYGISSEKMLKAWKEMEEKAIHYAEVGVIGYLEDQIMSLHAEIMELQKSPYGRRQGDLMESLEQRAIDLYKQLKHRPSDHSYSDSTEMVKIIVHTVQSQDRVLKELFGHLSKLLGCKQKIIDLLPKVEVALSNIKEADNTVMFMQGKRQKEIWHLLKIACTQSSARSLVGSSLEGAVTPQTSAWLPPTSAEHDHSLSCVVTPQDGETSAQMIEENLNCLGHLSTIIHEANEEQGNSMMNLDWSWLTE
The settings on record: at 0.1 µM.

Assay [7] has as its target T2, Inhibitor of nuclear factor kappa-B kinase subunit alpha (Homo sapiens). The settings on record: at 1 µM.
The target of assay [8] is T3, Inhibitor of nuclear factor kappa-B kinase subunit beta (Homo sapiens) (UniProt O14920).
T3 sequence (whole entry): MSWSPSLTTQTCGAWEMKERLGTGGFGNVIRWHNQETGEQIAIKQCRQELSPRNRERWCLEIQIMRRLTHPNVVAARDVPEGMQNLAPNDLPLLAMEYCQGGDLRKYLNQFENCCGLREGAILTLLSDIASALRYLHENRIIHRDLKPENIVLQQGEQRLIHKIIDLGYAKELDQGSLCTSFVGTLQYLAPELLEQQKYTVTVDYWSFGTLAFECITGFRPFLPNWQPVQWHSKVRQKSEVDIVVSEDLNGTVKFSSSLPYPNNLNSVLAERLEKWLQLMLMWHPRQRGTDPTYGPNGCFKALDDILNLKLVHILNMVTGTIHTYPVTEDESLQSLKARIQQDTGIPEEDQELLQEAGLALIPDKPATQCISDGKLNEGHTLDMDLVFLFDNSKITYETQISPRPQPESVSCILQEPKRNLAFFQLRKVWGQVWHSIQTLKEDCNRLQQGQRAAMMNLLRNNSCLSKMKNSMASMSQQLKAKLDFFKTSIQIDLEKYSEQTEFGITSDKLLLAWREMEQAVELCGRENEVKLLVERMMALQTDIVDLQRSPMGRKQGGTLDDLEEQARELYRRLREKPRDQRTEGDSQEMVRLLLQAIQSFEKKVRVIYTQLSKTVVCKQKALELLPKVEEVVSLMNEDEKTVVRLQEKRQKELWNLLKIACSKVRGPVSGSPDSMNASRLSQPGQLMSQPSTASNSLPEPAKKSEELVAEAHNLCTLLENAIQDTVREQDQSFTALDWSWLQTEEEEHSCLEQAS
The settings on record: at 0.1 µM.

For assay [9], the target named is T3, Inhibitor of nuclear factor kappa-B kinase subunit beta (Homo sapiens). The note with it: at 1 µM.
Assay [10] addresses T4, Inhibitor of nuclear factor kappa-B kinase subunit epsilon (Homo sapiens) (UniProt Q14164).
T4 sequence (whole entry): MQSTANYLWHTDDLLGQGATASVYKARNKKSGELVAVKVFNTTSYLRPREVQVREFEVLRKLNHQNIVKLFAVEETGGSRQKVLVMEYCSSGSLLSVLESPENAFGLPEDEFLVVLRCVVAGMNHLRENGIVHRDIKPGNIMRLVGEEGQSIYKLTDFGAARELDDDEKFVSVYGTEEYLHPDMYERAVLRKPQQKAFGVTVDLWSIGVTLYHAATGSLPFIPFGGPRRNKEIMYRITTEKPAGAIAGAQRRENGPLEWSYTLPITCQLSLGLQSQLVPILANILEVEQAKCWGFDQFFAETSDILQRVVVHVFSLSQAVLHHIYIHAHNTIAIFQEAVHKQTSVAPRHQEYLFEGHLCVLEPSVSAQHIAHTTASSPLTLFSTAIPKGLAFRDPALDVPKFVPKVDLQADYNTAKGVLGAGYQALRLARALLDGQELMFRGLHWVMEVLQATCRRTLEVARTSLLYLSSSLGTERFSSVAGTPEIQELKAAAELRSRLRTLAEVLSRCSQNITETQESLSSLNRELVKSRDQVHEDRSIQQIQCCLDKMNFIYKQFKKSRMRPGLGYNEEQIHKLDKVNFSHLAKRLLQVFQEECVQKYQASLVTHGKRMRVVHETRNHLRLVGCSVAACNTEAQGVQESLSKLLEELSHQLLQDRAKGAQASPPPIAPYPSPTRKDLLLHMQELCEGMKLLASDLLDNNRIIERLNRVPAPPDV
The note with it: at 0.1 µM.

Assay [11] addresses T4, Inhibitor of nuclear factor kappa-B kinase subunit epsilon (Homo sapiens). The note with it: at 1 µM.
In assay [12] the target is T5, Serine/threonine-protein kinase Nek1 (Homo sapiens) (UniProt Q96PY6).
T5 sequence (whole entry): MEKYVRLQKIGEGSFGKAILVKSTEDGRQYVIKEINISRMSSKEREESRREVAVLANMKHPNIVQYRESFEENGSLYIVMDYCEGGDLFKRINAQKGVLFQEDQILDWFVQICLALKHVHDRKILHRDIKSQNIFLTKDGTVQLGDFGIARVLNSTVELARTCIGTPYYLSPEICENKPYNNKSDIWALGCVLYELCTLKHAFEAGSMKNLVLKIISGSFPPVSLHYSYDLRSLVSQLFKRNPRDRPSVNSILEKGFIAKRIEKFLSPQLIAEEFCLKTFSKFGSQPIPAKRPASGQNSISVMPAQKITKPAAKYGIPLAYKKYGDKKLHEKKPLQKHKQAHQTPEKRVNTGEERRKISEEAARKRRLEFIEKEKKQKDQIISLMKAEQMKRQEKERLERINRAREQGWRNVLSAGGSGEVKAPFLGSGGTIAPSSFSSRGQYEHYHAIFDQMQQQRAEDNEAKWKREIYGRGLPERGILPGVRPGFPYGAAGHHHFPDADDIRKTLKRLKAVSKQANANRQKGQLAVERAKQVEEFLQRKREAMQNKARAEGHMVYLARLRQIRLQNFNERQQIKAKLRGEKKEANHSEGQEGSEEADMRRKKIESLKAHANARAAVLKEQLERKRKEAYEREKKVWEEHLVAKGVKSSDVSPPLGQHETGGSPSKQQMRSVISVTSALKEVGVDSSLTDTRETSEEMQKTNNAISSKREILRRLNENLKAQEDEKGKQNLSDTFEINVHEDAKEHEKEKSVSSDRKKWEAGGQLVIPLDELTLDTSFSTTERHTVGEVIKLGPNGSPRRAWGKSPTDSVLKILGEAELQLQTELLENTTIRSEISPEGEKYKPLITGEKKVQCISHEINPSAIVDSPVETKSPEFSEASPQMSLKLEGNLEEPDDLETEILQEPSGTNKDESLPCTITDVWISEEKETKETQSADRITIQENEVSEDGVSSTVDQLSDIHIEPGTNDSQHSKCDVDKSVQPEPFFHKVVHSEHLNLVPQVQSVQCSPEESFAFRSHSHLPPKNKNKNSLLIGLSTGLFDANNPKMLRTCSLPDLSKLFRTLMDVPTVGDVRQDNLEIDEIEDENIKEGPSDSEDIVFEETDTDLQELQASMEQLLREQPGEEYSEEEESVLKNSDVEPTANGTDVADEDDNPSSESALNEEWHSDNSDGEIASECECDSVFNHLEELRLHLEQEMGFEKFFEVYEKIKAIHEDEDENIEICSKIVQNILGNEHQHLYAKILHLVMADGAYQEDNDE
The settings on record: at 0.1 µM.

For assay [13], the target named is T5, Serine/threonine-protein kinase Nek1 (Homo sapiens). The settings on record: at 1 µM.
Assay [14] has as its target T6, Serine/threonine-protein kinase Nek2 (Homo sapiens) (UniProt P51955).
T6 sequence (whole entry): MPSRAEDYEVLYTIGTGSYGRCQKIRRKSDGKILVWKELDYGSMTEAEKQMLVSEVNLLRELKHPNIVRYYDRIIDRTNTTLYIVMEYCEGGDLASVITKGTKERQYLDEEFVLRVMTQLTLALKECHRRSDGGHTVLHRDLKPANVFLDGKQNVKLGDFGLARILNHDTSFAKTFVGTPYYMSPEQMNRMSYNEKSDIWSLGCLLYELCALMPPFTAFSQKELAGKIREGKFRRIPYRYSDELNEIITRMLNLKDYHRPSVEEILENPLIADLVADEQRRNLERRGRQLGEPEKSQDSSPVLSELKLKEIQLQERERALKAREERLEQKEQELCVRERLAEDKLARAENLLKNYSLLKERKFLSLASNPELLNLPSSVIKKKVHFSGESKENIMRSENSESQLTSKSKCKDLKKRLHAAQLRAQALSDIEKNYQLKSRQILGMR
The note with it: at 0.1 µM.

Assay [15] concerns the target T6, Serine/threonine-protein kinase Nek2 (Homo sapiens). The note with it: at 1 µM.
Assay [16] addresses Serine/threonine-protein kinase Nek6 (Homo sapiens) (UniProt Q9HC98). The settings on record: at 0.1 µM.
For assay [17] the target is unchanged. The settings on record: at 1 µM.
Assay [18] addresses Serine/threonine-protein kinase Nek7 (Homo sapiens) (UniProt Q8TDX7). The note with it: at 0.1 µM.
For assay [19] the target is unchanged. The note with it: at 1 µM.
Assay [20] addresses T7, Serine/threonine-protein kinase Nek9 (Homo sapiens) (UniProt Q8TD19).
T7 sequence (whole entry): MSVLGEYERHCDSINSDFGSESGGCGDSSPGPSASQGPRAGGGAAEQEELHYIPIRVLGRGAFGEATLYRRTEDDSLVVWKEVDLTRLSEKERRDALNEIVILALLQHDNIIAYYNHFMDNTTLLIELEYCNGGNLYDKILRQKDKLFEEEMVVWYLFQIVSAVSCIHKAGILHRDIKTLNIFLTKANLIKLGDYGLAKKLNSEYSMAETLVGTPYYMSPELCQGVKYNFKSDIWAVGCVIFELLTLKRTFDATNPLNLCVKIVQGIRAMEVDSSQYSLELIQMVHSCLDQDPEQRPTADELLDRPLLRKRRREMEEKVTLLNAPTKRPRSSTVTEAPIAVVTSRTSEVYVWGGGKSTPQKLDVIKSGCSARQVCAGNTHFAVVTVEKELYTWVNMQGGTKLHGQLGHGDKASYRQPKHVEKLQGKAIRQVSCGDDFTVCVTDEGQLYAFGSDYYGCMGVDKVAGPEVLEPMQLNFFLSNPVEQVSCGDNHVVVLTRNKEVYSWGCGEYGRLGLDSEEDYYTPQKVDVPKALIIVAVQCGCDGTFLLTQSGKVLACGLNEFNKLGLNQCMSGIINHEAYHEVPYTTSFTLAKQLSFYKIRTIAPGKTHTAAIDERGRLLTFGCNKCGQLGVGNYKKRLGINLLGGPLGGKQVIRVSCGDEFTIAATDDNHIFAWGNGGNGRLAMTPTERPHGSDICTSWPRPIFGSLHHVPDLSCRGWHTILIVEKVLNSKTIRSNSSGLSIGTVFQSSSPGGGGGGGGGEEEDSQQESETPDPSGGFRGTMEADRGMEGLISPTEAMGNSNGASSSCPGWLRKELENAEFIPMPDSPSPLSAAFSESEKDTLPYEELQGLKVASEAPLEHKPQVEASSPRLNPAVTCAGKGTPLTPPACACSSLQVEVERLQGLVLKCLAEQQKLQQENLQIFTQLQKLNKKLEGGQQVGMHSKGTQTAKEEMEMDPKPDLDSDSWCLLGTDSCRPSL
The settings on record: at 0.1 µM.

Sequence of Serine/threonine-protein kinase Nek6 (Homo sapiens) (Q9HC98 whole entry): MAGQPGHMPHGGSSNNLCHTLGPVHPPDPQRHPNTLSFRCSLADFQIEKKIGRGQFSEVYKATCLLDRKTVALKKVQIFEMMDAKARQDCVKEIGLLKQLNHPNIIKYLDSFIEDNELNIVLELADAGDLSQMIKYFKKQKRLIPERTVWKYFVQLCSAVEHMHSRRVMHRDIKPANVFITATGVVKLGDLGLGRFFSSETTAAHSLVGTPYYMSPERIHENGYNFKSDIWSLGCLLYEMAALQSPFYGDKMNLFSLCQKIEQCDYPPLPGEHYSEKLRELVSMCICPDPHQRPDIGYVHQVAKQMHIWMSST
Sequence of Serine/threonine-protein kinase Nek7 (Homo sapiens) (Q8TDX7 whole entry, looked up): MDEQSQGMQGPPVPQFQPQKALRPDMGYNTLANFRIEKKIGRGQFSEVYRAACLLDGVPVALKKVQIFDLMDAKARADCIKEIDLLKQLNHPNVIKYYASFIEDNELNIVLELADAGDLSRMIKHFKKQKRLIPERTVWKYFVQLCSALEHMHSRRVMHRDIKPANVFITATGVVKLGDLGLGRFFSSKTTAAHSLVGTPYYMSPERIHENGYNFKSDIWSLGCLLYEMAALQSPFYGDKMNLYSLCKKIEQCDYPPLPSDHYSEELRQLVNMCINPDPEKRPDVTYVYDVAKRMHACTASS
Sequence of Sphingosine kinase 1 (Homo sapiens) (Q9NYA1 whole entry): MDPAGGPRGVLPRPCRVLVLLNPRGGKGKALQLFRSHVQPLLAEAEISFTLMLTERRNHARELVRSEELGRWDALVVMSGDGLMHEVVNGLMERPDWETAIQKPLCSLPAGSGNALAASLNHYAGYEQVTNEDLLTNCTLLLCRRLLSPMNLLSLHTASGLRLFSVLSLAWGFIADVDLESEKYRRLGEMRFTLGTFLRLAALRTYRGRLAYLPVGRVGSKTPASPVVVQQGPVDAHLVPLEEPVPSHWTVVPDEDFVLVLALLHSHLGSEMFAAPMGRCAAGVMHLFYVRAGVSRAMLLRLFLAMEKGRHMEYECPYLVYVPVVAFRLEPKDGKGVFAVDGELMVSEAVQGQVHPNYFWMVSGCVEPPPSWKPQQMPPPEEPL

As usually defined, the inhibition is the relative decrease from the control value, in per cent. Regarding `FC(F)(F)CNc1nccc(-c2cnn3ncccc23)n1`, the inhibition in [1] was -0.16%; in assay [2], -1.21%; in assay [3], -4.21%; in assay [4], 9.47%; in assay [5], 3.8%; in assay [6] it was 1.92%. Further, the inhibition is 9.86% in assay [7]; 4.92% in [8]; 5.42% in [9]; 6.69% in [10]; 0.44% in assay [11]; 2.31% in assay [12]. The inhibition is 0.95% in assay [13]; 3.06% in assay [14]; 2.24% in [15]; 0.83% in [16]; 0.6% in [17]; -1.64% in assay [18]. The inhibition in assay [19] was determined as 1.79%; in [20], 4.65%.

These data come from ChEMBL document CHEMBL1961873, “Compounds: GSK PKIS; Assays: Nanosyn kinase panel” (2012).
